# Whole data set: some 33,000 sequences, median “E-score (-0.5 to 0.5)” near -0.035, cut for the highest 2% near 0.35. The sample as a whole holds a higher share of the highest values than the screen did.
# Molecular target: T1, Pdr3 (UniProt P33200)
# T1 sequence: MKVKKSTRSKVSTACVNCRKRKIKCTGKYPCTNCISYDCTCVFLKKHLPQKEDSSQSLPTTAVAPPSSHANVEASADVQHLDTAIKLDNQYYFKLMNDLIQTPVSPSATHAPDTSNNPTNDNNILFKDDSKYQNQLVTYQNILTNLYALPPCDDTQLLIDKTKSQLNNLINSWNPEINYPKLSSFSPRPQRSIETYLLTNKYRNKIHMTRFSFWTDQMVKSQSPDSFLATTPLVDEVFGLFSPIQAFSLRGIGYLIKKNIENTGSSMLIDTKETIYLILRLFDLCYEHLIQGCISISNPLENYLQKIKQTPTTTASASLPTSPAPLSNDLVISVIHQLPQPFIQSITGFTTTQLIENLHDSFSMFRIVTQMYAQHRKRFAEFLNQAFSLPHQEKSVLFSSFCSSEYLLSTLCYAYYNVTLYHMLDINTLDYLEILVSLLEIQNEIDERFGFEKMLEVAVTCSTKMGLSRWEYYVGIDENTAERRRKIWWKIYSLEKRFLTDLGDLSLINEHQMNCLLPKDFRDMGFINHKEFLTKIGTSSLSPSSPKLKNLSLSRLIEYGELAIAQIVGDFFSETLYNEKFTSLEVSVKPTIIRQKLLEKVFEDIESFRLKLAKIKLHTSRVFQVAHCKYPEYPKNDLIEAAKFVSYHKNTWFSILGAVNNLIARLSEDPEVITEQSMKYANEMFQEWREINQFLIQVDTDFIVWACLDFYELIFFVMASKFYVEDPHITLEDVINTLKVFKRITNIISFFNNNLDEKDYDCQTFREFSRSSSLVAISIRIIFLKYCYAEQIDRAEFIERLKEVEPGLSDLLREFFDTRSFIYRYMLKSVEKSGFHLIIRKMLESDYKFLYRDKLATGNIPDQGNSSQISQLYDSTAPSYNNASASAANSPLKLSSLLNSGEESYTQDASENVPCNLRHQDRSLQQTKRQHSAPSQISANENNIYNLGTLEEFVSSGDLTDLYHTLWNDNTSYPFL
# Assay: PBM E-score (8-mer binding enrichment) (E-score (-0.5 to 0.5)); higher = stronger / more preferred TF binding
# Conditions: protein concentration: 200 nM; construct: GST-full length
# Outline: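 Universal all-10-mer Agilent arrays, double-stranded by primer extension on fresh or once-stripped slides, were probed with about 100-200 nM GST-tagged yeast transcription factors made by PURExpress. Fluorescent anti-GST detected bound protein, and masliner normalised the scans. E-scores from the Universal PBM Analysis Suite were given to each ungapped eight-base word pooled with its reverse complement.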
row,Sequence,PBM E-score
1,AGCCCGGA,0.355
2,CCGGCAGC,0.362
3,GCTTCCGA,0.405
4,TCGGGACA,0.167
5,CCGGAAAG,0.414
6,TCCCCGAA,0.232
7,CATTCCAG,-0.131
8,CGAGGTAA,0.0804
9,ACACCCGG,0.291
10,CTCTTTCC,0.141
11,GCGCGGAC,0.305
12,CGTGGACA,0.108
13,ACTCCGCT,0.14
14,GGAACCGA,0.406
15,ATGTTCCA,0.0325
16,CCGGGGAA,0.356
17,CGGCGCCG,0.463
18,CGCCGACC,0.135
19,GCTCGTAC,-0.126
20,TAGTTGGA,-0.0882
21,ACGGCACA,-0.0224
22,AAATCCGT,0.246

row,Sequence,PBM E-score
1,CATGAACG,-0.0457
2,AGTTCAAG,0.0398
3,CTACTTAC,-0.312
4,CACAGCAG,-0.234
5,CCCGGAAA,0.449
6,GGTCGGAA,0.4
7,GCTCCGTA,0.32
8,CGGGAACC,0.312
9,CGCACGGC,0.142
10,TAGTCATA,-0.247
11,GCGCGGAA,0.464
12,ACTTTCCG,0.417
13,TCAGAAGA,-0.178
14,ACGTACGA,-0.133
15,CGCGGACA,0.361
16,AAACGGGA,0.352
17,GGCGGTAA,0.326
18,GGAACGGA,0.431
19,CGGGAAAG,0.281
20,CGGCACAA,0.121
21,ACCGATGG,-0.0565
22,ACCGGAAC,0.474

row,Sequence,PBM E-score
1,CGGCGAGA,0.0811
2,AGCGGGGA,0.0517
3,CGAACGGC,0.177
4,GCCGTCGA,0.104
5,ATGACCAA,-0.0317
6,CCGGAGCG,0.37
7,ACGGGATC,0.275
8,ATCCGCGC,0.309
9,ACCTGACT,-0.131
10,CGCCGGAG,0.299
11,ATCCCGCC,0.322
12,CGCGGGTC,0.331
13,AGCCCAAT,-0.194
14,ACATATTA,-0.0563
15,ATCAAAGC,0.0706
16,ATGCCGGC,0.341
17,AGCGGGAA,0.232
18,AATCATGT,-0.0895
19,AACAGATC,-0.0307
20,CTTCCTGA,0.0336
21,TCAACGCA,-0.0152
22,CCCGCAGG,0.142

row,Sequence,PBM E-score
1,TCCCGAAA,0.206
2,CCGGGGTC,0.327
3,CGGCGGAC,0.289
4,CGGAATTC,0.434
5,ATGCGGTC,0.21
6,ACTGTAGC,-0.197
7,TACGGCCA,-0.0624
8,TCCCATCA,-0.209
9,TACGGAGA,0.178
10,AGCCCTCA,-0.248
11,AGGAGCCG,0.0342
12,CGTGCTAG,-0.276
13,ATCCCGAC,0.331
14,GTCTACCA,-0.252
15,GGGCGGAA,0.414
16,CACGCGGC,-0.00292
17,GACAGAAC,0.0194
18,CCTGGCCA,-0.107
19,CGGTTGGC,0.161
20,AGTCCGAG,0.281
21,AACGCGGT,0.1
22,CAACGGAC,0.261

row,Sequence,PBM E-score
1,ATTGGGCA,-0.131
2,CACGGAGC,0.374
3,AAGATTCG,0.108
4,GAAACGAA,0.0452
5,GGGAAGAC,-0.0964
6,GCAGCAAA,-0.103
7,ATGTCTGA,-0.106
8,CATACGGC,0.143
9,CATCTCCC,0.155
10,TAGGAAGA,-0.204
11,CAGCACAC,-0.275
12,ACGCGGGC,0.17
13,ACAATTTG,-0.117
14,AAATAGGT,-0.15
15,CAGGAAGA,0.0315
16,CCGGATAC,0.351
17,ATATACCC,0.102
18,CGGGAAGA,0.391
19,AAAGGCAA,-0.0369
20,CGGATCAC,0.391
21,ACGGAGAA,0.265
